Measured values taken from the supplement of paper PMC10849652.
About 7,900 targets were measured; listed, in parts, are those with a hit and a random draw of the rest. About 0.6% of all pairs of compound and target were hits.

compound: COc1cc(C(=O)O)ccc1NC(=O)[C@@H]1N[C@@H](CC(C)(C)C)[C@](C#N)(c2ccc(Cl)cc2F)[C@H]1c1cccc(Cl)c1F [idasanutlin]; experiment: log2 fold change, soluble protein after heating vs DMSO (PISA); higher = thermal stabilisation; K562 cells, 10 uM, 30 min; active = over 0.2 and 3.5 SD of the protein, either way, in both replicates (recomputed)
Method in brief: (§1)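 K562 cells at 2×10^6 cells/mL were given 10 μM compound for 30 min. Aliquots then went through 3 min of heating across 48°C-58°C, were pooled, and were extracted in PBS with 0.5% NP-40 at 4°C, and the supernatant after 21,000xg for 90 min was quantified by TMTpro 16plex LC-MS/MS with channel sums equalised. Thermal stability relative to control samples, from duplicates, is given as log2 fold change.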

UniProt Q15054, sequence (Q15054 whole entry, looked up): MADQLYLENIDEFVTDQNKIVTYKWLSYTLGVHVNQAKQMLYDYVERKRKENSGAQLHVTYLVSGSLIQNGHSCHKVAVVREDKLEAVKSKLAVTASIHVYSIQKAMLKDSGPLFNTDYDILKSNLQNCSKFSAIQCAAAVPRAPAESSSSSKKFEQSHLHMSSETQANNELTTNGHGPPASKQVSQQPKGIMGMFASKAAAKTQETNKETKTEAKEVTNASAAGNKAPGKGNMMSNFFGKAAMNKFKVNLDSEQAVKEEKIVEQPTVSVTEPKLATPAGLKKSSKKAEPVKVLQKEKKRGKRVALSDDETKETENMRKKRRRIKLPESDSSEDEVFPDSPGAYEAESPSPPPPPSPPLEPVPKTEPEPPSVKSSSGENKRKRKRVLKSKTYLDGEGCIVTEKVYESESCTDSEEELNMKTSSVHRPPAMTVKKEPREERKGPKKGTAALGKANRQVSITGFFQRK
UniProt Q9BRX2, sequence (Q9BRX2 whole entry, looked up): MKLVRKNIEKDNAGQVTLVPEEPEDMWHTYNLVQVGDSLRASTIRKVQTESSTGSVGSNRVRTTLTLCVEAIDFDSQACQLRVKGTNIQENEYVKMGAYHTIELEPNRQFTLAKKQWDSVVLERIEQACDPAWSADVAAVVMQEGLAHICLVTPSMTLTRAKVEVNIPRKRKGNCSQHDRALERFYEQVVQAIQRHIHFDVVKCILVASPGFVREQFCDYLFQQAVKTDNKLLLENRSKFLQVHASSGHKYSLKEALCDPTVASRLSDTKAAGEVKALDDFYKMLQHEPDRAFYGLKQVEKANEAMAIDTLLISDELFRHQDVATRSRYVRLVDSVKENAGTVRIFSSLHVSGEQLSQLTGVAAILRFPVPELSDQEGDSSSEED
UniProt Q9UMR5, sequence (Q9UMR5 whole entry, looked up): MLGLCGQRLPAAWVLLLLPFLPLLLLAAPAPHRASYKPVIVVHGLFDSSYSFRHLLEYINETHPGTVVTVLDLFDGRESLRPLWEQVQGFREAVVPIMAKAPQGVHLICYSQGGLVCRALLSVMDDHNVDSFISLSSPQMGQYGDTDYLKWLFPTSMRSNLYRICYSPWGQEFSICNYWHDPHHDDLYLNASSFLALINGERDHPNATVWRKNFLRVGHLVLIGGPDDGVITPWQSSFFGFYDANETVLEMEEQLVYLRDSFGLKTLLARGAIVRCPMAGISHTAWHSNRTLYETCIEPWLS
UniProt Q9Y3C6, sequence (Q9Y3C6 whole entry, looked up): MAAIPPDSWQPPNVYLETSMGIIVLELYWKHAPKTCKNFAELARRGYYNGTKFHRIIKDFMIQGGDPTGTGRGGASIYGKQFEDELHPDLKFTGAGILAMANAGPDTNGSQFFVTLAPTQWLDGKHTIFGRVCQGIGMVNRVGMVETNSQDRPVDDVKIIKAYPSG
UniProt Q8N4L2, sequence (Q8N4L2 whole entry, looked up): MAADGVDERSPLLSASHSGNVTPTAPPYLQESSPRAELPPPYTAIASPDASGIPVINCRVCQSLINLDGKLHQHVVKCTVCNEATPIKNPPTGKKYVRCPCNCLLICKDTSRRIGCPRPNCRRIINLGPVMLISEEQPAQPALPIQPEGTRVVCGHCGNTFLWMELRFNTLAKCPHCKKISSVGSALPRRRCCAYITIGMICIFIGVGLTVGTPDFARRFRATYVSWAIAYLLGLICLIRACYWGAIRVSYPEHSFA
UniProt Q13200, sequence (Q13200 whole entry, looked up): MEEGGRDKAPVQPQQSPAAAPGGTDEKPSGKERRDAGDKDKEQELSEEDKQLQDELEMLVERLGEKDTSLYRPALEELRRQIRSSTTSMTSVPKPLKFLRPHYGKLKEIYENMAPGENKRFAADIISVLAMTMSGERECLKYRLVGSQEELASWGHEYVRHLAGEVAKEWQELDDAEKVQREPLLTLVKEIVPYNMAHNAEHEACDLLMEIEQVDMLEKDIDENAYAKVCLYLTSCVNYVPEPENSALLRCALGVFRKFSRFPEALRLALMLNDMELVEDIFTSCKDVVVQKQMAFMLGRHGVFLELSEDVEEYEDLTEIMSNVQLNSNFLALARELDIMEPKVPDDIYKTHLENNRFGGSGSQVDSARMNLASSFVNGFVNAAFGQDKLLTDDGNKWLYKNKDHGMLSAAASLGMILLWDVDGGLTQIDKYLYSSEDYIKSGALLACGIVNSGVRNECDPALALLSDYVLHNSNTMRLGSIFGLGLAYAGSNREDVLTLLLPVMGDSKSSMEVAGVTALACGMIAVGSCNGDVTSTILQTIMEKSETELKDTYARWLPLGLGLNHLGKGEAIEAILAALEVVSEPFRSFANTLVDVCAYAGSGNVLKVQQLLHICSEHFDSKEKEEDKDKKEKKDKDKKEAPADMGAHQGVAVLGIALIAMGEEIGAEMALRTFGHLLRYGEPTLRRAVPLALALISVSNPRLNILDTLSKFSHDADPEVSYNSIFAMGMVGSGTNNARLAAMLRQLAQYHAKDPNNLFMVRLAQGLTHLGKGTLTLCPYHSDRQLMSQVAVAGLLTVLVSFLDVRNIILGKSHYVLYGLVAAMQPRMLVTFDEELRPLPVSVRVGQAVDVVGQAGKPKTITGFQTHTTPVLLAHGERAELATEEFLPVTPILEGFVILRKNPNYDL
UniProt Q8WUM4, sequence (Q8WUM4 whole entry, looked up): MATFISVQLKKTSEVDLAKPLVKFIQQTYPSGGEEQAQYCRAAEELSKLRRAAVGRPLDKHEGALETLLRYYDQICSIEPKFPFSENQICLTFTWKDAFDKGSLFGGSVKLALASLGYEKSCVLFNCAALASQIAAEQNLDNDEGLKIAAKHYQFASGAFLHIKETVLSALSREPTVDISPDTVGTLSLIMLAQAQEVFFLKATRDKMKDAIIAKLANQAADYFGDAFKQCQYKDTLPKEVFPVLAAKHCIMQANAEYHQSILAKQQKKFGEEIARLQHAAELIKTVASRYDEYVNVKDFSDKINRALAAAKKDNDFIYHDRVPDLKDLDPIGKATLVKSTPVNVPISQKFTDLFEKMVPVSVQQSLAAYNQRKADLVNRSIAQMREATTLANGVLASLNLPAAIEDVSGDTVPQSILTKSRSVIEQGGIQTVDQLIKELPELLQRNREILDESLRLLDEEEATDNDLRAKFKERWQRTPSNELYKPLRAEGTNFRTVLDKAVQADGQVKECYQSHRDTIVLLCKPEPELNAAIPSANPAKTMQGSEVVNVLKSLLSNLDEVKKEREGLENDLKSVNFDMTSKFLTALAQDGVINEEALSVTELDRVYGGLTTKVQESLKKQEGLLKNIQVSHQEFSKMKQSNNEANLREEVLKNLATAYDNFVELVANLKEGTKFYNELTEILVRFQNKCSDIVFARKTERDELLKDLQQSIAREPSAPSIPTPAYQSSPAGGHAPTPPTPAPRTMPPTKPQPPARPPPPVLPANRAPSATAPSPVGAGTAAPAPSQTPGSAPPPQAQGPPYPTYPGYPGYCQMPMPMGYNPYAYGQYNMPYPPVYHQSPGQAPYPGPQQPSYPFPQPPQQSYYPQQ
UniProt P0CG38, sequence (P0CG38 whole entry, looked up): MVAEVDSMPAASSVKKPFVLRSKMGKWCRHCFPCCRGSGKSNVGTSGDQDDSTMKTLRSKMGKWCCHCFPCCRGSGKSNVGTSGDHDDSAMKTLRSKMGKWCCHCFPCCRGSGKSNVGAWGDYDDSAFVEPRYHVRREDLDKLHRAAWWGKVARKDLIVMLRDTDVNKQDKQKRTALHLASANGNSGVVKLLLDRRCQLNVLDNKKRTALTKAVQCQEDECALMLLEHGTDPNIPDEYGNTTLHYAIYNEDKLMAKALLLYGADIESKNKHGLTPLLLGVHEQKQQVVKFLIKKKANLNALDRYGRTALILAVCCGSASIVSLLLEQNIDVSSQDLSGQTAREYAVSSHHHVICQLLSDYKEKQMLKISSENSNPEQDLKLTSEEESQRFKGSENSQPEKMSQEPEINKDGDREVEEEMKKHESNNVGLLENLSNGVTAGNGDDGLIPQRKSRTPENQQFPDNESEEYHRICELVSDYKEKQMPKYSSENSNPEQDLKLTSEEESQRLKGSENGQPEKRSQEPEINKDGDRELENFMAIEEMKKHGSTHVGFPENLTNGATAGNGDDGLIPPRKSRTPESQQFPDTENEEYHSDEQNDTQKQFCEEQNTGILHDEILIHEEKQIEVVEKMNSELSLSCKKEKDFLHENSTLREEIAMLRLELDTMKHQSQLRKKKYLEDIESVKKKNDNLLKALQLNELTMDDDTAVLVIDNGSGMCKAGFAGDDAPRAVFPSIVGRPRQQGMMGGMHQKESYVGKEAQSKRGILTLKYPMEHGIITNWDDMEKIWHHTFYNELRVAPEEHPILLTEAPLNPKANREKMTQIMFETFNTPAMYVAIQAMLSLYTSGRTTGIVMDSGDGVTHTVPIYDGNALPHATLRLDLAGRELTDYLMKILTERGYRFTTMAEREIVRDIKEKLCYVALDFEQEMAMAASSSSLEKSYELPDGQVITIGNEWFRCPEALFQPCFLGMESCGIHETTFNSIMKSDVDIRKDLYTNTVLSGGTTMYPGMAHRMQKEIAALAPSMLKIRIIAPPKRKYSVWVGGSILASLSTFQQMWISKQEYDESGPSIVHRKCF
UniProt Q9UKL6, sequence (Q9UKL6 whole entry, looked up): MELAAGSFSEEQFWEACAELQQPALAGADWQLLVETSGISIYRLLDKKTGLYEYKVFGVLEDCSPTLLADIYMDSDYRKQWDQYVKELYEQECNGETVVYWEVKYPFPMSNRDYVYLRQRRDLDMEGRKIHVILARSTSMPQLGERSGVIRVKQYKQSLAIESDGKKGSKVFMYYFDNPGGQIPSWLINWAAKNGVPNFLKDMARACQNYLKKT
UniProt Q00577, sequence (Q00577 whole entry, looked up): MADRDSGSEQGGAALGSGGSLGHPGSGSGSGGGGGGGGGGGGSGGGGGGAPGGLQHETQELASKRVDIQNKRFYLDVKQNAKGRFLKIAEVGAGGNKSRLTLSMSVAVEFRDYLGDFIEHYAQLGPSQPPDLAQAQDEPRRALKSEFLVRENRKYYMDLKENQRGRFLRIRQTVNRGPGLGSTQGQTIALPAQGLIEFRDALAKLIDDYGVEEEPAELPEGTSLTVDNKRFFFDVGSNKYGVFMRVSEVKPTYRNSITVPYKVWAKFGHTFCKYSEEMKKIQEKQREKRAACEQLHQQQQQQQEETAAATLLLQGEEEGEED

Target | log2 fold change
PPP6R1 (UniProt Q9UPN7) | -0.032 (inactive)
PLIN2 (UniProt Q99541) | -0.107 (inactive)
PELP1 (UniProt Q8IZL8) | 0.012 (inactive)
PCGF2 (UniProt P35227) | -0.008 (inactive)
PTPN23 (UniProt Q9H3S7) | -0.038 (inactive)
PBK (UniProt Q96KB5) | 0.027 (inactive)
POTEI (UniProt P0CG38) | -0.007 (inactive)
PDE4DIP isoform 4 (UniProt Q5VU43) | 0.055 (inactive)
PSMD2 (UniProt Q13200) | 0.039 (inactive)
PPT2 isoform 3 (UniProt Q9UMR5) | -0.082 (inactive)
PLA2G15 (UniProt Q8NCC3) | 0.01 (inactive)
PRPF38B (UniProt Q5VTL8) | 0.039 (inactive)
PELO (UniProt Q9BRX2) | -0.024 (inactive)
PIGT (UniProt Q969N2) | -0.02 (inactive)
PRKCQ (UniProt Q04759) | -0.003 (inactive)
PDCD6IP (UniProt Q8WUM4) | -0.018 (inactive)
PRIM2 (UniProt P49643) | 0.03 (inactive)
POLR2B (UniProt P30876) | -0.039 (inactive)
PIP4P2 (UniProt Q8N4L2) | 0.14 (inactive)

Target | log2 fold change
PTMA (UniProt P06454) | -0.045 (inactive)
POLD3 (UniProt Q15054) | -0.029 (inactive)
PCTP (UniProt Q9UKL6) | 0.029 (inactive)
PSMC3 (UniProt P17980) | 0.045 (inactive)
POLR3K (UniProt Q9Y2Y1) | 0.006 (inactive)
PPP2R5C isoform 4 (UniProt Q13362) | 0.017 (inactive)
PCYT1A (UniProt P49585) | -0.015 (inactive)
PEF1 (UniProt Q9UBV8) | -0.009 (inactive)
PITRM1 isoform 2 (UniProt Q5JRX3) | -0.047 (inactive)
PURA (UniProt Q00577) | 0.179 (inactive)
PPIL1 (UniProt Q9Y3C6) | -0.015 (inactive)
PIKFYVE (UniProt Q9Y2I7) | -0.096 (inactive)
PNPLA8 (UniProt Q9NP80) | -0.072 (inactive)
PNPLA2 (UniProt Q96AD5) | -0.082 (inactive)
PGGT1B (UniProt P53609) | -0.025 (inactive)
PI4K2A (UniProt Q9BTU6) | -0.044 (inactive)
PRPF40A (UniProt O75400) | 0.058 (inactive)
POLD1 (UniProt P28340) | 0.024 (inactive)

compound: COc1cc(Nc2ncc3c(n2)-c2ccc(Cl)cc2C(c2c(F)cccc2OC)=NC3)ccc1C(=O)O [alisertib]; experiment: as above
Method in brief: as §1

Target | log2 fold change
PPP6R1 (UniProt Q9UPN7) | -0.098 (inactive)
PLIN2 (UniProt Q99541) | 0.058 (inactive)
PELP1 (UniProt Q8IZL8) | -0.045 (inactive)
PCGF2 (UniProt P35227) | 0.036 (inactive)
PTPN23 (UniProt Q9H3S7) | 0.002 (inactive)
PBK (UniProt Q96KB5) | -0.032 (inactive)
POTEI (UniProt P0CG38) | 0.037 (inactive)
PDE4DIP isoform 4 (UniProt Q5VU43) | -0.102 (inactive)
PSMD2 (UniProt Q13200) | -0.089 (inactive)
PPT2 isoform 3 (UniProt Q9UMR5) | -0.114 (inactive)
PLA2G15 (UniProt Q8NCC3) | 0.095 (inactive)
PRPF38B (UniProt Q5VTL8) | -0.09 (inactive)
PELO (UniProt Q9BRX2) | 0.489 (inactive)
PIGT (UniProt Q969N2) | -0.081 (inactive)
PRKCQ (UniProt Q04759) | -0.018 (inactive)
PDCD6IP (UniProt Q8WUM4) | 0.045 (inactive)
PRIM2 (UniProt P49643) | -0.042 (inactive)
POLR2B (UniProt P30876) | -0.057 (inactive)
PIP4P2 (UniProt Q8N4L2) | 0.022 (inactive)

Target | log2 fold change
PTMA (UniProt P06454) | -0.596 (active)
POLD3 (UniProt Q15054) | 0.002 (inactive)
PCTP (UniProt Q9UKL6) | -0.081 (inactive)
PSMC3 (UniProt P17980) | -0.056 (inactive)
POLR3K (UniProt Q9Y2Y1) | -0.156 (inactive)
PPP2R5C isoform 4 (UniProt Q13362) | 0.031 (inactive)
PCYT1A (UniProt P49585) | 0.025 (inactive)
PEF1 (UniProt Q9UBV8) | -0.008 (inactive)
PITRM1 isoform 2 (UniProt Q5JRX3) | -0.009 (inactive)
PURA (UniProt Q00577) | -0.106 (inactive)
PPIL1 (UniProt Q9Y3C6) | -0.078 (inactive)
PIKFYVE (UniProt Q9Y2I7) | 0.016 (inactive)
PNPLA8 (UniProt Q9NP80) | -0.053 (inactive)
PNPLA2 (UniProt Q96AD5) | 0.014 (inactive)
PGGT1B (UniProt P53609) | -0.03 (inactive)
PI4K2A (UniProt Q9BTU6) | -0.006 (inactive)
PRPF40A (UniProt O75400) | 0.024 (inactive)
POLD1 (UniProt P28340) | -0.042 (inactive)
